Data as given in ChEMBL document CHEMBL1201862, “PubChem BioAssay data set” (2004).
Where “and” joins values, the source holds several entries; their conditions need not be identical. Identical values can stand only once. Only a part of the results of these assays is listed, not drawn at random. For part of these data: Results with a measured potency or affinity are listed apart. Calls of active or inactive are those of the source. Unless noted, the calls are words filed in the database; no cut-off is given here.

Columns and labels:
[1] = target: Pyruvate kinase PKM (Homo sapiens) (UniProt P14618); assay: qHTS Assay for Activators of Human Muscle Pyruvate Kinase.; assay type: functional
[2] = DNA binders by acridine orange displacement, dose response, counter-screen for EWS/Fli inhibitor project, biochemical, fluorescence polarization, cherry-pick (AID 720586)
[3] = target: Nuclear factor erythroid 2-related factor 2 (Homo sapiens) (UniProt Q16236)
[4] = target: ATPase family AAA domain-containing protein 5 (Homo sapiens) (UniProt Q96QE3); assay: qHTS screen for small molecules that inhibit ELG1-dependent DNA repair in human embryonic kidney (HEK293T) cells expressing luciferase-tagged ELG1: Hit Confirmation using MMS Stimulated ELG1.; assay type: functional
[5] = target: Hypoxia-inducible factor 1-alpha (Homo sapiens) (UniProt Q16665); assay: qHTS Assay for Identification of Small Molecule Agonists for Hypoxia Response Element Signaling Pathway. [Related pubchem assays: 915 ]; assay type: functional
[6] = target: T1, M-phase phosphoprotein 8 (Homo sapiens) (UniProt Q99549)
T1 sequence (whole entry): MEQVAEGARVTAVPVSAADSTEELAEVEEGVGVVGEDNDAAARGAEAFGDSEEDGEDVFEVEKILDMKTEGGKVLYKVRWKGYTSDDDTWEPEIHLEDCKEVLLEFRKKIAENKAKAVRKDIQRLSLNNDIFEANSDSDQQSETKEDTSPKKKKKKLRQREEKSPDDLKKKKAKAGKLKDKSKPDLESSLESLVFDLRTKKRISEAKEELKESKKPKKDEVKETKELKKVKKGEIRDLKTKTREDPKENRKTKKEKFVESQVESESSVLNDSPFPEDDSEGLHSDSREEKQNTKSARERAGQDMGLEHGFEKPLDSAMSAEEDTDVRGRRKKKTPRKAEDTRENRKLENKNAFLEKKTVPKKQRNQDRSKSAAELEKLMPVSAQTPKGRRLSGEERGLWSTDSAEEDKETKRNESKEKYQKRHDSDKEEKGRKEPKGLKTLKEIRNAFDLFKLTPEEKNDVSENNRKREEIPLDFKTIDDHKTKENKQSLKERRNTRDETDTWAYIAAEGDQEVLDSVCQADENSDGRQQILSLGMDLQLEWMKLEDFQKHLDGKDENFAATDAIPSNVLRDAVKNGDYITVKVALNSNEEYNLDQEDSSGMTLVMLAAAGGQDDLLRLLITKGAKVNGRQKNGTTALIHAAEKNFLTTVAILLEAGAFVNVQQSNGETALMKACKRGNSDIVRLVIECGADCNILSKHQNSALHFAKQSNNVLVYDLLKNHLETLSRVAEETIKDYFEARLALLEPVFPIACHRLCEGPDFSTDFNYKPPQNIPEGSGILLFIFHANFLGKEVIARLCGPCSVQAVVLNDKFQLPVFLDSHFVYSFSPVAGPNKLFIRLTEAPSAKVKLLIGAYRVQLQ

[7] = target: T2, DNA polymerase kappa (Homo sapiens) (UniProt Q9UBT6)
T2 sequence (whole entry): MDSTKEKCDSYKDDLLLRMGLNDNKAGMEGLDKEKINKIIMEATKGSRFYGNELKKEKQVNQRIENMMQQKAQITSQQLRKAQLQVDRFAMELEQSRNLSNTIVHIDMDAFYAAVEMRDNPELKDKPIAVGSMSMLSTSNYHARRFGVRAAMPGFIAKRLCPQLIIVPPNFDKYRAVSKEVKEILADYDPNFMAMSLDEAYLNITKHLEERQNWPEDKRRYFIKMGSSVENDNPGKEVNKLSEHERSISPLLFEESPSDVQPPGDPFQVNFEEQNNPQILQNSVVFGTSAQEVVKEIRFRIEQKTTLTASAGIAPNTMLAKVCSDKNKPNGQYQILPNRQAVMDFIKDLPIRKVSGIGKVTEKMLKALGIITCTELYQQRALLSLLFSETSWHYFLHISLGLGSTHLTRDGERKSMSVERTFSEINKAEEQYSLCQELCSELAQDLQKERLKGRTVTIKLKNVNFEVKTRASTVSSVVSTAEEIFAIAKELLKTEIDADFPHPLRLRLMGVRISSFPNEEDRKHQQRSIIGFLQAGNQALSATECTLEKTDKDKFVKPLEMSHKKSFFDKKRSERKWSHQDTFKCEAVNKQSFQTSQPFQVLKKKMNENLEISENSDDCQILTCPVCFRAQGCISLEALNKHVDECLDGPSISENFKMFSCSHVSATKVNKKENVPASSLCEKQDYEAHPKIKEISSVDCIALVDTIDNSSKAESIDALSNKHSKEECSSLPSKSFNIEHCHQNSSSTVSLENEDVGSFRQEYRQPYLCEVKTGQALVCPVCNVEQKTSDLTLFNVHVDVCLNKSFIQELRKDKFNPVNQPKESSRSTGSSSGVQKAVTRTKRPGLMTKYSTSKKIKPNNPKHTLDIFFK

[8] = target: T3, DNA polymerase eta (Homo sapiens) (UniProt Q9Y253); assay: qHTS for Inhibitors of Polymerase Eta: Confirmatory Assay for Cherry-picked Compounds.; assay type: functional
T3 sequence (whole entry): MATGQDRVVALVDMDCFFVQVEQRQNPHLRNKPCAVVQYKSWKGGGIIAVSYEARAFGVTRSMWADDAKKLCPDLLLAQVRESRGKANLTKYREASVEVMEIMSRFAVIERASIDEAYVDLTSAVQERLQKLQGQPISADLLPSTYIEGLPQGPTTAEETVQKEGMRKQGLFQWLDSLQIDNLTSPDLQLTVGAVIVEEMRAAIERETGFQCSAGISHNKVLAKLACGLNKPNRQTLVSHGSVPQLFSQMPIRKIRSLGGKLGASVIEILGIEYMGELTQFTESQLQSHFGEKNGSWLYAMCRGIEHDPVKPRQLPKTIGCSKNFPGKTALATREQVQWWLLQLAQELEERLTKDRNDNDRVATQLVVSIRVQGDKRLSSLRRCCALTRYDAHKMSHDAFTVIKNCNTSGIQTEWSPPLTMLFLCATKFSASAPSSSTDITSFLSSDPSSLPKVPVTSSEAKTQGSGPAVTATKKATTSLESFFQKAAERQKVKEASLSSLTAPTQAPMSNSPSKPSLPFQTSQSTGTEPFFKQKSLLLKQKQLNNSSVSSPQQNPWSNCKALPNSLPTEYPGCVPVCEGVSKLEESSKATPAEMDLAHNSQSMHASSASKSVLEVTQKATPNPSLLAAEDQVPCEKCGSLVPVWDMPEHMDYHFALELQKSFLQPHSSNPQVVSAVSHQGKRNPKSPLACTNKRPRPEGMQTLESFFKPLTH

Sequence of Hypoxia-inducible factor 1-alpha (Homo sapiens) (Q16665 whole entry, looked up): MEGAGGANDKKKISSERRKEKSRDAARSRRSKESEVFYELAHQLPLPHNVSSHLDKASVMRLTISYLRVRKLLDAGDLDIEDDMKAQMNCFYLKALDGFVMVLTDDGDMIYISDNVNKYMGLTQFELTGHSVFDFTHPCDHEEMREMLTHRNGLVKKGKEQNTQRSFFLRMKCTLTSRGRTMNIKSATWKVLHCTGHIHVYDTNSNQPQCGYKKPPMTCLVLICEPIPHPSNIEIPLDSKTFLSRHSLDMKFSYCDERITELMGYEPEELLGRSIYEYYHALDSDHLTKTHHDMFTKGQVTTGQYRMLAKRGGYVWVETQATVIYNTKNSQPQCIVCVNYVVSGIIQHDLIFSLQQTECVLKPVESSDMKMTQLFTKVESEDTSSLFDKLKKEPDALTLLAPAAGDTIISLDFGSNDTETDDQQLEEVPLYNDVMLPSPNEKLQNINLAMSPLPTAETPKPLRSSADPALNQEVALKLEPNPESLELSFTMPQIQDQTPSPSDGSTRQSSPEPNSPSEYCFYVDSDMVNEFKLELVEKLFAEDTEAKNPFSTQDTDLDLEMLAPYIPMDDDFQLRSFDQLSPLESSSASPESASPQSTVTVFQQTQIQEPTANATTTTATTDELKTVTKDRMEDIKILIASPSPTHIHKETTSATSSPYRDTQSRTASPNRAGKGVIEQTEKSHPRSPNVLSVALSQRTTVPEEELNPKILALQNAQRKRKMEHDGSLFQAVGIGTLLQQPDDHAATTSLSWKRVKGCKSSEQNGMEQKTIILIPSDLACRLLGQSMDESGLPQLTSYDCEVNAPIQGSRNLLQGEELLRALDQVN
Sequence of ATPase family AAA domain-containing protein 5 (Homo sapiens) (Q96QE3 whole entry, the tested form may be a part): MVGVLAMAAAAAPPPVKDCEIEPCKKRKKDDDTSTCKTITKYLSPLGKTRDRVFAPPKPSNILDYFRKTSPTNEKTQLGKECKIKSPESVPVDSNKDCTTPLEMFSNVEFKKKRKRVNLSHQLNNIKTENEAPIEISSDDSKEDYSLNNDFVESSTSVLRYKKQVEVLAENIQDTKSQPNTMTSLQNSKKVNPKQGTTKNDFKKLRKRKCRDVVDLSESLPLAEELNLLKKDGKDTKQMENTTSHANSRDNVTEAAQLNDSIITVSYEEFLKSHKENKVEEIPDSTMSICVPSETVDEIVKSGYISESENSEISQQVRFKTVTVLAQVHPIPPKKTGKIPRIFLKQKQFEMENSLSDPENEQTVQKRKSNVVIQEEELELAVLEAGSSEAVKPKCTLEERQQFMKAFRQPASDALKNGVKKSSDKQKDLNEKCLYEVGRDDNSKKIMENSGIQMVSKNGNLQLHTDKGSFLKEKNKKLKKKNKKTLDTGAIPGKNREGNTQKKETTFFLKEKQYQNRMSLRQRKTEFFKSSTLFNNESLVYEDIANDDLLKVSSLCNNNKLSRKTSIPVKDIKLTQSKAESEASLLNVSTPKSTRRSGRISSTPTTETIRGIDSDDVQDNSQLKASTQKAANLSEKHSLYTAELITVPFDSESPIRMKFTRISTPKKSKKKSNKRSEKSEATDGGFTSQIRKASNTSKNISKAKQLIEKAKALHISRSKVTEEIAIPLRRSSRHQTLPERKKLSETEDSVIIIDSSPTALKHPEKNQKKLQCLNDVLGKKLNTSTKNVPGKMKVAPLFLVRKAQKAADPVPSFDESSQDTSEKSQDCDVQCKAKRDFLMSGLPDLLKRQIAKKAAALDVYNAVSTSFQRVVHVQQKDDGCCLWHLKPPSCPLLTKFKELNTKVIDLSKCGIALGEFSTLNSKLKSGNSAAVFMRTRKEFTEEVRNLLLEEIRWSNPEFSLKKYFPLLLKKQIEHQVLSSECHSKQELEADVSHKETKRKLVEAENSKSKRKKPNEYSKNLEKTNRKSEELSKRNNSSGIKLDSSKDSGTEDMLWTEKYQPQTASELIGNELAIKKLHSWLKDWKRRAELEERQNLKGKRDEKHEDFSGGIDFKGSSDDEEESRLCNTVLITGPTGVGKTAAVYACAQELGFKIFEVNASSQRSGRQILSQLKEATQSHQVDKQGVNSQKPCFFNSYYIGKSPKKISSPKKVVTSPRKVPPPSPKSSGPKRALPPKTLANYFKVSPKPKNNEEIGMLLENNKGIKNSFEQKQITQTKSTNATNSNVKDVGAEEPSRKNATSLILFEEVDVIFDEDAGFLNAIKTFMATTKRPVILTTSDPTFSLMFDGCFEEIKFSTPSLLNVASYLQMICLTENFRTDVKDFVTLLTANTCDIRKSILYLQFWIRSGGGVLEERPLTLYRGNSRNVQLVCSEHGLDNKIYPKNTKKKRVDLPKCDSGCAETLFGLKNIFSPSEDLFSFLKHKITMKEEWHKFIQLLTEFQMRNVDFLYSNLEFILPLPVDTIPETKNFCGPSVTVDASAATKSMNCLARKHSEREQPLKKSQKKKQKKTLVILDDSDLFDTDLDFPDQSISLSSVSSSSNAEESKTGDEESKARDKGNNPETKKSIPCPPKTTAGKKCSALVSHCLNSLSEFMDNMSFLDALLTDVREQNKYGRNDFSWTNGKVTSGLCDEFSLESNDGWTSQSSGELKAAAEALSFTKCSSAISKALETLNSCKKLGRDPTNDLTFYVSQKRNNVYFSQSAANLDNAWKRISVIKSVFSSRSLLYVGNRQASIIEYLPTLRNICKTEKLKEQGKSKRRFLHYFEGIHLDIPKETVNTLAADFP
Sequence of Nuclear factor erythroid 2-related factor 2 (Homo sapiens) (Q16236 whole entry, the tested form may be a part): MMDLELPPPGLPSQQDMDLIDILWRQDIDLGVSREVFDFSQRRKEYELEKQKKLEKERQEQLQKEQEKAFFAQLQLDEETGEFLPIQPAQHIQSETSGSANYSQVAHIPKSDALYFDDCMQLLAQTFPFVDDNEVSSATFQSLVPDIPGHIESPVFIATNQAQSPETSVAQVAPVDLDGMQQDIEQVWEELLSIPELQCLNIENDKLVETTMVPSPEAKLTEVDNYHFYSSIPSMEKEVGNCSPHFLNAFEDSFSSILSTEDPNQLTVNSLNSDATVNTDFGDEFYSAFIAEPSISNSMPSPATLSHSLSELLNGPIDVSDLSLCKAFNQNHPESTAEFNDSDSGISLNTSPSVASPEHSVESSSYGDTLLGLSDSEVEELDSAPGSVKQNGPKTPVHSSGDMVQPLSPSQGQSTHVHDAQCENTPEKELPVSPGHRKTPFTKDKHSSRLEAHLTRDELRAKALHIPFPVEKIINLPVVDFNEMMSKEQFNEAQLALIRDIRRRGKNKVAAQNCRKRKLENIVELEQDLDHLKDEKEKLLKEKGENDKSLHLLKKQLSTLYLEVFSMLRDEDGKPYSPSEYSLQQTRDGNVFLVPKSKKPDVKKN
Sequence of Pyruvate kinase PKM (Homo sapiens) (P14618 2-531 limits assumed): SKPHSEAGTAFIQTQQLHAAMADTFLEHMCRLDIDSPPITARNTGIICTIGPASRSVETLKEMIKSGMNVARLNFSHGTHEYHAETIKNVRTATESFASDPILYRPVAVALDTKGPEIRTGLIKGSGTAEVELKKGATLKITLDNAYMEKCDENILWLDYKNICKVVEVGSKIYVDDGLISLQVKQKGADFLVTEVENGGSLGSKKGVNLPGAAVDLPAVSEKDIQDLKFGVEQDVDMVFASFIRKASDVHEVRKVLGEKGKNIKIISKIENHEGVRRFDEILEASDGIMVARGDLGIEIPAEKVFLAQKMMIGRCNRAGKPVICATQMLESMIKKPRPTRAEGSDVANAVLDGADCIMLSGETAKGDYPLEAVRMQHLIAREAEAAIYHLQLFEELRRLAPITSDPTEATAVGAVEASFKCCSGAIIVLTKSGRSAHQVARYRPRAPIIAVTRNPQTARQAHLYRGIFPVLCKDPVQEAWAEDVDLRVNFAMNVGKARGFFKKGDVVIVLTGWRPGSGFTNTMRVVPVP

With `N[C@H](CCC(=O)O)C(=O)O` the Potency [1] was “inactive”.

In the case of `COc1ccc(C2=Nn3c(nnc3-c3ccccc3F)SC2)cc1OC1CCOC1` (configuration not stated), the AbsAC35 [2] is reported as 137 µM (active).

CISPLATIN, CHEMBL11359 showed a GI50 (P388/ADR) of 0.561 µM, a GI50 (SN12K1) of 4.06 µM and a GI50 (P388) of 0.248 µM.

For `CC(=O)OCc1ccccc1`, the Potency [3] was 30.6 µM (active).

For `Nc1nc2cc3c(cc2cc1C(=O)NCCc1c[nH]c2ccccc12)OCO3`, the AbsAC35 [2] was 251 µM (active).

With `O=C(O)c1cc(/N=N/c2ccc(S(=O)(=O)Nc3ccccn3)cc2)ccc1O` the Potency [4] was “inactive”.

In the case of `O=C(O)Cc1ccccc1Nc1c(Cl)cccc1Cl`, the Potency [5] is reported as 6.31 µM (active) and 25.1 µM (active) and the Potency [6] is reported as “inactive”.

In the case of `Cc1cc(C)c(NC(=O)Cn2c(=O)n(Cc3ccc(C(=O)NCc4ccco4)cc3)c(=O)c3sccc32)c(C)c1`, the Potency [7] is reported as 299 µM (active).

With `CC(C)(O)c1ccccc1CC[C@@H](SCC1(CC(=O)O)CC1)c1cccc(/C=C/c2ccc3ccc(Cl)cc3n2)c1` the Potency [8] was 213 µM (active).
